The assay concerns the target GST-Hu-p50 (Homo sapiens, UniProt P19838 7-356). The assay can be described thus: protein-binding microarray (PBM); PBM: ~300 nM protein, 6 mM HEPES pH 7.8, 80 mM KCl, 0.5 mM EDTA, 0.5 mM EGTA, 6% glycerol, 35 ng/ul poly-dIdC, 1% milk, 1 h, room temperature; Ap Aiptasia and Nv Nematostella (sea anemones) / Co Capsaspora / Aq Amphimedon (sponge) / Dm Drosophila / Hu human; RHD is the Rel homology domain; high values mean tight binding. To be noted: dsDNA, one strand shown.
Sequence of GST-Hu-p50 (P19838 7-356): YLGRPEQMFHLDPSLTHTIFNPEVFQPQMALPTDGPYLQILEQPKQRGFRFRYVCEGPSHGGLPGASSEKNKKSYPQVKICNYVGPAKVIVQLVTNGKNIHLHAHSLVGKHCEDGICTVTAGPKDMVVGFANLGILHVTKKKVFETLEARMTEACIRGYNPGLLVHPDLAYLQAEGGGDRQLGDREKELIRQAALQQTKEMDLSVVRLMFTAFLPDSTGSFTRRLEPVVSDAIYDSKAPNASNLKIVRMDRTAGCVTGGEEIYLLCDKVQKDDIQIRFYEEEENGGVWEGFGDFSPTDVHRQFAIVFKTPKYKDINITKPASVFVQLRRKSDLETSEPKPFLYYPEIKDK
“CCGATTAACATCACAACACCCCCTGATGTTAATCGGGTCTTGATTCGCTTGACGCTGCTG” gave a binding signal of 4.62 z-score.

Turning to “CCGATTAACATCAAGAAATTTCCTGATGTTAATCGGGTCTTGATTCGCTTGACGCTGCTG”, the binding signal was 1.76 z-score.

On to “CCGATTAACATCACGGTGGGAAATGATGTTAATCGGGTCTTGATTCGCTTGACGCTGCTG”, for which the binding signal was determined as 1.86 z-score.

Turning to “CCGATTAACATCAGGGGATAAAATGATGTTAATCGGGTCTTGATTCGCTTGACGCTGCTG”, the binding signal was 3.95 z-score.

Turning to “CCGATTAACATCAGGGATTTTCATGATGTTAATCGGGTCTTGATTCGCTTGACGCTGCTG”, the binding signal was 4.44 z-score.

On to “CCGATTAACATCAGGGGAGAACCTGATGTTAATCGGGTCTTGATTCGCTTGACGCTGCTG”, for which the binding signal was found to be 4.26 z-score.

“CCGATTAACATCAGGGATTCCCATGATGTTAATCGGGTCTTGATTCGCTTGACGCTGCTG” yielded a binding signal of 3.48 z-score.

As for “CCGATTAACATCAGGACTACCCCTGATGTTAATCGGGTCTTGATTCGCTTGACGCTGCTG”, the binding signal was 3.02 z-score.

On to “CCGATTAACATCAAGGGAATCCCTGATGTTAATCGGGTCTTGATTCGCTTGACGCTGCTG”, for which the binding signal is 4.17 z-score.

Take “CCGATTAACATCAGGGATAACCCTGATGTTAATCGGGTCTTGATTCGCTTGACGCTGCTG”: the binding signal was 2.62 z-score.

With “CCGATTAACATCAGGGGGTCACCTGATGTTAATCGGGTCTTGATTCGCTTGACGCTGCTG”, the binding signal came to 2.9 z-score.

“CCGATTAACATCAGGAATAACCCTGATGTTAATCGGGTCTTGATTCGCTTGACGCTGCTG” registered a binding signal of 3.24 z-score.

Take “CCGATTAACATCAGTACGGGAAATGATGTTAATCGGGTCTTGATTCGCTTGACGCTGCTG”: the binding signal amounted to 1.94 z-score.

Regarding “CCGATTAACATCAAAAAAAGTACTGATGTTAATCGGGTCTTGATTCGCTTGACGCTGCTG”, the binding signal came to 1.52 z-score.

In turn, “CCGATTAACATCAAGGTACCCCCTGATGTTAATCGGGTCTTGATTCGCTTGACGCTGCTG” showed a binding signal of 3.34 z-score.

For the sequence “CCGATTAACATCAGGTCGGGAAATGATGTTAATCGGGTCTTGATTCGCTTGACGCTGCTG”, the binding signal amounted to 1.27 z-score.

Sequence “CCGATTAACATCAGGAATTCACCTGATGTTAATCGGGTCTTGATTCGCTTGACGCTGCTG” displayed a binding signal of 3.81 z-score.

In turn, “CCGATTAACATCAAAGAAGCCCCTGATGTTAATCGGGTCTTGATTCGCTTGACGCTGCTG” yielded a binding signal of 5.02 z-score.

“CCGATTAACATCAGGGGAAGGAATGATGTTAATCGGGTCTTGATTCGCTTGACGCTGCTG” showed a binding signal of 3.5 z-score.

“CCGATTAACATCAGGCTTTCCCATGATGTTAATCGGGTCTTGATTCGCTTGACGCTGCTG” gave a binding signal of 1.36 z-score.

As to “CCGATTAACATCAGGGAATACCATGATGTTAATCGGGTCTTGATTCGCTTGACGCTGCTG”, the binding signal amounted to 1.46 z-score.

Sequence “CCGATTAACATCAACCACCCCCTTGATGTTAATCGGGTCTTGATTCGCTTGACGCTGCTG” had a binding signal of 4.03 z-score.

On to “CCGATTAACATCAGGGGGATGGATGATGTTAATCGGGTCTTGATTCGCTTGACGCTGCTG”, for which the binding signal turned out to be 3.69 z-score.

“CCGATTAACATCAAAAATCACCCTGATGTTAATCGGGTCTTGATTCGCTTGACGCTGCTG” had a binding signal of 4.76 z-score.

Sequence “CCGATTAACATCAGGGAAATTCATGATGTTAATCGGGTCTTGATTCGCTTGACGCTGCTG” gave a binding signal of 4.4 z-score.

In turn, “CCGATTAACATCACGGGAATCCCTGATGTTAATCGGGTCTTGATTCGCTTGACGCTGCTG” had a binding signal of 3.99 z-score.

In turn, “CCGATTAACATCAGACTTCCCCATGATGTTAATCGGGTCTTGATTCGCTTGACGCTGCTG” displayed a binding signal of 4.73 z-score.

“CCGATTAACATCAGGCCCCCCCCTGATGTTAATCGGGTCTTGATTCGCTTGACGCTGCTG”: the binding signal turned out to be 4.51 z-score.

Sequence “CCGATTAACATCAGGAAAACACCTGATGTTAATCGGGTCTTGATTCGCTTGACGCTGCTG” registered a binding signal of 4.77 z-score.

With “CCGATTAACATCAAGGAATTTCCTGATGTTAATCGGGTCTTGATTCGCTTGACGCTGCTG”, the binding signal was found to be 1.48 z-score.

Sequence “CCGATTAACATCAGGCAAATCCCTGATGTTAATCGGGTCTTGATTCGCTTGACGCTGCTG” showed a binding signal of 1.9 z-score.

On to “CCGATTAACATCAGGGGGGGTACTGATGTTAATCGGGTCTTGATTCGCTTGACGCTGCTG”, for which the binding signal was found to be 3.91 z-score.

“CCGATTAACATCAAATCACCCCCTGATGTTAATCGGGTCTTGATTCGCTTGACGCTGCTG” came in with a binding signal of 4.62 z-score.

In turn, “CCGATTAACATCAGGCGTCCCCCTGATGTTAATCGGGTCTTGATTCGCTTGACGCTGCTG” registered a binding signal of 4.92 z-score.

For the sequence “CCGATTAACATCAATGGGAAAATTGATGTTAATCGGGTCTTGATTCGCTTGACGCTGCTG”, the binding signal amounted to 3.49 z-score.

In turn, “CCGATTAACATCAAACAACCCCCTGATGTTAATCGGGTCTTGATTCGCTTGACGCTGCTG” had a binding signal of 5.05 z-score.

Consider “CCGATTAACATCAAGGTTTTCCCTGATGTTAATCGGGTCTTGATTCGCTTGACGCTGCTG”, for which the binding signal worked out at 4.23 z-score.

“CCGATTAACATCAGGGCATACCCTGATGTTAATCGGGTCTTGATTCGCTTGACGCTGCTG” showed a binding signal of 1.86 z-score.

In turn, “CCGATTAACATCAATGCACCCCCTGATGTTAATCGGGTCTTGATTCGCTTGACGCTGCTG” registered a binding signal of 4.12 z-score.

(Values after article PMC5700166.)
